# Unmarked numbers belong to inactive results. Calls of active or inactive are those of the source. Cut-off read from the data, not from the text of the source: active = inhibition score above about 11; inactive = the rest.
# Assay: yeast proliferation inhibition, dose response, BY4741, OD595, 24 h (AID 489042)
# Conditions: S. cerevisiae BY4741 growth, flow cytometer event count, 7 d (AID 449753), hits give high values
row,SMILES,inhibition score
1,Oc1cccc2nc3ccccc3nc12,0
2,Cn1c(=O)[nH]c2nncnc2c1=O,0
3,Cn1c(O)c(C(=Nc2ccc(F)cc2)c2ccccc2Cl)c(=O)n(C)c1=O,0
4,C[C@]12CCC3C(CC[C@H]4C[C@@H](O)CC[C@]34C)[C@H]1CC[C@H]2O (stereo not given in full),0
5,CC(=O)O[C@H]1CCC2C3CC[C@H]4[C@@H](O)[C@H](O)CC[C@]4(C)C3CC[C@@]21C (stereo not given in full),0
6,C[n+]1c2ccccc2nc2ccc(NCCO)cc21,0
7,O=c1[nH]c(O)c(C=Nc2ccc(F)c(Cl)c2)c(=O)[nH]1,0
8,CNc1ccc2nc3ccccc3[n+](C)c2c1,0
9,C[C@]12CCC3C(CC[C@H]4C[C@H](O)CC[C@]34C)C1C[C@@H](CCCCl)[C@@H]2O (stereo not given in full),0
10,C#C[C@]1(O)[C@H](O)CC2C3CC[C@H]4C[C@@H](O)CC[C@]4(C)C3CC[C@@]21C (stereo not given in full),0
11,C=C1C(O)[C@@H]2O[C@]3(CC[C@H](/C=C/C(C)[C@@H]4CC(C)=CC5(O[C@H](C[C@@](C)(O)C(=O)O)CCC5O)O4)O3)CC[C@H]2O[C@@H]1C(O)CC(C)[C@H]1OC2(CCCCO2)CCC1C (stereo not given in full),11 (active)
12,Nc1cc2nc3ccccc3nc2cc1N,0
13,OCC[n+]1c2ccccc2nc2ccc(N3CCOCC3)cc21,0
14,C[C@]12CCC3C(CC[C@H]4C[C@@H](O)CC[C@]34C)C1CC[C@@H]2OC(=O)[C@H](N)CCCCN (stereo not given in full),0
15,C[C@]12CCC3C(CC[C@H]4C[C@H](O)CC[C@]34C)C1CCC2=O (stereo not given in full),0

# Source: PubChem BioAssay AID489042 (NMMLSC, 2010)
